Measured values published in PubChem BioAssay AID651814 (National Center for Advancing Translational Sciences (NCATS), 2012).
The campaign covered roughly 2,100 compounds. About 590 (28%) were called active. Not shown: some 42% with an inconclusive outcome. Calls follow the shape of the dose curve; as a rule, active = well fitted inhibition curve with a large enough effect; inconclusive = small, poorly fitted or top-dose-only effect; inactive = flat fitted curve, though single readings scatter. Some of the results follow.

The compounds below were run against DNA dC->dU-editing enzyme APOBEC-3F (Homo sapiens) (UniProt Q8IUX4) (assay: qHTS for inhibitors of Vif-A3F interactions: Cherry picks). Details: HeLa A3F-eYFP + Vif (tagged APOBEC3F with the HIV-1 protein that degrades it), eYFP fluorescence, 24 h.
Procedure, shortened: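 HeLa cells stably expressing A3F-eYFP plus Vif, cultured overnight, then exposed to compounds at several concentrations for 24 h at 37 deg C. Reduced Vif-driven degradation read as rising eYFP fluorescence (488 nm ex/500-530 nm em) by laser-scanning cytometry; MG132 as positive control.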
Also: nearly all actives have a fitted effect of over 70% in size.
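For max response in this document: % of control where 0% means no effect; active compounds raise eYFP fluorescence by blocking Vif-driven A3F loss.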
Potency is read from the fitted curve at half-maximal effect.

Sequence of DNA dC->dU-editing enzyme APOBEC-3F (Homo sapiens) (Q8IUX4 whole entry, looked up): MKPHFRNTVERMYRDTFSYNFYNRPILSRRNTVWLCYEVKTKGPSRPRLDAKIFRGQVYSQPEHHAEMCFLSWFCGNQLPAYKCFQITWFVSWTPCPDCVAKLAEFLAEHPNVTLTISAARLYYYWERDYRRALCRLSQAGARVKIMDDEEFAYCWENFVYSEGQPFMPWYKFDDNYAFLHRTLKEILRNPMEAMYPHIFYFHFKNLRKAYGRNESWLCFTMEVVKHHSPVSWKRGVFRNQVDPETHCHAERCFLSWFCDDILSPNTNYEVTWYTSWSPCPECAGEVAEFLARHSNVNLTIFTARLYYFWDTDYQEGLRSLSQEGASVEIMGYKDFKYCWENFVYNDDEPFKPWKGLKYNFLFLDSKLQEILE

Row | SMILES | max response | Potency
1 | CCOc1cc(/C=C(/C#N)C(=O)Nc2ccc(O)cc2)cc(Br)c1O | – | 15.8 µM (active)
2 | Cc1[nH]c2ccccc2c1/C=C/c1cc[n+](C)cc1 | – | 1.58 µM (active)
3 | Cn1c(=S)c2[nH]c(SCCN3CCCC3)nc2n(C)c1=O | 0.53% (inactive) | –
4 | Cc1ccc(/C=N/NC(=O)c2nc3nc(C)cc(C)n3n2)cc1 | 1.02% (inactive) | –
5 | CCOC(=O)Nc1cc2c(c(N)n1)N=C(c1ccccc1)CN2 | – | 0.0259 µM (active)
6 | CCCCOc1ccc(-c2nnn(CC(=O)NCc3ccco3)n2)cc1 | -20.9% (inactive) | –
7 | CC(=O)n1c2ccccc2c2nc3ccccc3nc21 | – | 11.6 µM (active)
8 | CC1Sc2ccc(C(=O)NCc3ccccn3)cc2NC1=O (stereo unspecified) | -4.69% (inactive) | –
9 | CCn1c(SCC(=O)Nc2cccc(O)c2)nc2c1c(=O)n(C)c(=O)n2C | 0.997% (inactive) | –
10 | CCOc1ccccc1N1CC(c2nc3ccccc3n2Cc2c(C)cc(C)cc2C)CC1=O (stereo unspecified) | -7.39% (inactive) | –
11 | N#Cc1c(NC(=O)c2ccc([N+](=O)[O-])o2)sc2c1CCC2 | -22.4% (inactive) | –
12 | CC(C)COc1ccc(C(=O)N/C(=C/c2cccc([N+](=O)[O-])c2)C(=O)O)cc1 | -0.401% (inactive) | –
13 | COc1cc(C(=O)OCC(=O)Nc2ccc(N3CCOCC3)cc2)ccc1OCC(C)C | 1.41% (inactive) | –
14 | COc1ccc(C(=O)c2cc([N+](=O)[O-])ccc2N2CCCC2)cc1 | -19.8% (inactive) | –
15 | Cc1ccc(NC(=O)CSc2n[nH]c(-c3ccccn3)n2)cc1 | -3.6% (inactive) | –
16 | O=C(CN1c2cccc3cccc(c23)S1(=O)=O)Nc1ccc(S(=O)(=O)N2CCOCC2)cc1 | -0.998% (inactive) | –
17 | N#CC1=C(N)Oc2c(sc3ccccc23)C1c1ccco1 (stereo unspecified) | -18.3% (inactive) | –
18 | Cc1ccc(NC(=O)/C(C#N)=C\c2ccc(-c3ccc(Cl)cc3)o2)c(C)c1 | – | 7.31 µM (active)
19 | COc1cc(/C=C2/CCC/C(=C\c3cc(O)c(OC)c(Cl)c3)C2=O)cc(Cl)c1O | – | 8.2 µM (active)
20 | Cc1ccc(Nc2nc(Cl)c(C=O)s2)cc1Cl | – | 23.1 µM (active)
21 | N#C/C(=C/c1ccc(N2CCOCC2)o1)C(=O)NC1CCCCC1 | – | 16.4 µM (active)
22 | CC1=CN2C(=N)/C(=C/c3ccc([N+](=O)[O-])o3)C(=O)N=C2S1 | – | 14 µM (active)
23 | CC(C)c1cccc(-c2ccc3c(c2)S(=O)(=O)c2cccc(C(=O)NCc4ccccc4)c2C3=O)c1 | -28.2% (inactive) | –
24 | COc1cccc(/C=N/n2c(C3CCCCC3)n[nH]c2=S)c1O | 2.43% (inactive) | –
25 | COc1ccccc1-c1noc(-c2ccc(NCc3ccco3)c([N+](=O)[O-])c2)n1 | – | 14.6 µM (active)
26 | c1cncc(-c2nc(NCc3cccs3)c3ccccc3n2)c1 | -5.9% (inactive) | –
